Shown are actives, neighbours in structure and some others; about 9.2% of the full set was active somewhere.
NPC1 promoter act: activates the NPC1 promoter | Huh7 NPC1 promoter luciferase reporter, 24 h | Potency, µM (series often up to 9.22 µM), for the others: at the highest dose activation, most hits filed as activators | 2.4% of 320,000 active | AID 485313; also: % of control where 0% means no effect; nearly all actives have a fitted effect of over 60% in size
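Luciferase expression driven by the NPC1 promoter was measured in stably transfected Huh7 cells after a 24 h compound incubation, using a luciferase reagent and a luminescence read.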
Rab9 prom act: activators of Rab9 promoter | Huh7 Rab9 promoter-luciferase reporter, luminescence, 24 h | Potency, µM (top dose mostly 9.22 µM), for the others: at the highest dose activation, negative = inhibition, actives largely listed as activators | 2.8% of 320,000 active | AID 485297; also: % of control where 0% means no effect; nearly all actives have a fitted effect of over 60% in size
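Huh7 cells stably carrying Rab9 promoter–luciferase reporter, plated 1500 cells/well, compound added after 2 h and incubated 24 h at 37 °C; luciferase luminescence then read after 10 min with detection reagent.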
ELG1 genotox: inducers of genotoxicity in HEK293T ELG1-luciferase cells; Potency, µM (titrated, usually from 46 µM), without a hit: at the top dose activity change, positive = activation, actives largely listed as activators; 1.3% of 330,000 active; HEK293T ELG1-luciferase reporter, luminescence, 16 h; AID 504466; also: % of control where 0% means no effect; nearly all actives have a fitted effect of over 60% in size
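ELG1-luciferase HEK293T cells, 2,000/well; compound pinned in; 16 hr, 37 °C, 5% CO2; ONE-Glo, 30 min RT; luminescence on CCD imager.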
SMN2 splice up: SMN2 splice variant enhancement; HEK293 SMN2-luciferase splicing reporter, luminescence, 30-36 h; AID 1458; Potency, µM (series often up to 46.1 µM), without a hit: at the top dose activity change, positive = activation, hits mostly activators; 2.8% of 210,000 active; also: % of control where 0% means no effect; nearly all actives have a fitted effect of over 55% in size
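HEK293 cells carry an SMN2 […]–luciferase reporter in which exon 7 inclusion puts luciferase in frame. Cells were plated 10-12 h before compound addition, then incubated 30-36 h at 37C. ONE-Glo luminescence was read; sodium butyrate at 4.5 mM final served as control.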
ELG1 DNA repair: inhibitors of ELG1-dependent DNA repair in HEK293T cells | HEK293T ELG1-luciferase reporter, luminescence, 16 h; DNA damage induced by 5-fluorouridine | 2.3% of 330,000 active | Potency, µM (top dose mostly 46.1 µM), inactives show at the highest dose activity change, negative = inhibition, usual class: inhibitors; also: % is scaled to controls: 0 for no effect and ±100 for the full control effect; nearly all actives have a fitted effect of over 55% in size
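Overnight (16 hr) co-exposure of 2,000 cells/well to 5-fluorouridine and compound at 37 °C preceded detection. Luciferase was quantified via ONE-Glo luminescence; loss of signal denotes inhibition.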
FLuc modulator: counter-screen for miR-21 project: firefly luciferase inhibitors or activators. P08659. purified FLuc, Km substrates, luminescence inhibition. Potency, µM (doses to about 57.5 µM), for inactives: at the highest dose activity change, negative = inhibition, actives largely listed as inhibitors. 6.9% of 360,000 active;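 also: plate controls were vehicle for no effect and reference inhibitor for full effect; nearly all actives have a fitted effect of over 55% in size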
Target sequence (P08659 whole entry, looked up): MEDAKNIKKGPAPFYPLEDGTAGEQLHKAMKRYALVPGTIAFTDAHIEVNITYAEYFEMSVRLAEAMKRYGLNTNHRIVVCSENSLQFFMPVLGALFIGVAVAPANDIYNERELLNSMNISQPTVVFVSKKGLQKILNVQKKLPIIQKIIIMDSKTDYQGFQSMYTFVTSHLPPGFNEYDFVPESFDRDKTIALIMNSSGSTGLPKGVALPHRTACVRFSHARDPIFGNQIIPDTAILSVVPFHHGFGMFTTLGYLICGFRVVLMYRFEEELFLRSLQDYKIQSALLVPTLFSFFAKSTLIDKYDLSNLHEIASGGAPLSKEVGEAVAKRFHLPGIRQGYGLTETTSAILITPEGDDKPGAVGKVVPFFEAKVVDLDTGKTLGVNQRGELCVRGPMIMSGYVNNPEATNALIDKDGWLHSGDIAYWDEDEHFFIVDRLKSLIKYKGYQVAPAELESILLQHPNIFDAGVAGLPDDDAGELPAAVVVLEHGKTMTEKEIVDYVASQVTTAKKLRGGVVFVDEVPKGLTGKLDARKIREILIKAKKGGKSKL
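Purified P. pyralis luciferase (10nM final) with 10uM D-luciferin and 10uM ATP (Km levels) in 50mM Tris acetate pH 7.5, 10mM Mg acetate, 0.01% Tween-20, 0.05% BSA; qHTS 6-point titration, ~60 µM downward; luminescence read.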
* marks the source's active call; other numbers are inactive results; u = inconclusive; x = no result given; [ ] = remark or other dose. Calls follow the shape of the dose curve; as a rule, active = well fitted curve in the direction sought with a large enough effect; inconclusive = small, poorly fitted or top-dose-only effect, or another doubt; inactive = no such curve, though single readings can be large; an effect the other way counts as inactive or inconclusive. Potency is read from the fitted curve at half-maximal effect.

SMILES	NPC1 promoter act	Rab9 prom act	ELG1 genotox	SMN2 splice up	ELG1 DNA repair	FLuc modulator
O=C(Nc1cccc(NC(=O)c2cccnc2)c1)c1cccnc1	3.1%	1.9%	-12.8%	-15.6%	-18.3%	-9.4%
Cc1cc(=O)n2[nH]c(-c3ccc(F)cc3)cc2n1	u	u	u	24.7%	u	16.9µM*
COc1ccc(OC)c(-c2csc(NC(=O)c3ccc(F)cc3)n2)c1	u	6.5%	7.3%	x	u	10.7µM*
O=C(O)c1ccc(Nc2ncnc3scc(-c4ccccc4)c23)cc1	-4.3%	-1.9%	3.0%	x	-6.5%	-18.3%
O=C(CC1CCCCC1)NCc1nc(-c2ccccc2)no1	2.5%	18.3%	-1.0%	x	-3.0%	-2.2%
CC(=O)c1ccc(NC(=O)CC2Nc3cccc4cccc(c34)NC2=O)cc1 (stereo not given)	-3.8%	-2.5%	-10.4%	-2.3%	20.6µM*	-19.7%
COc1cccc(NC(=O)Nc2ccncc2)c1	-1.1%	18.2%	-2.3%	x	9.7%	u
COc1ccc(C(=O)Nc2ccc(OCC(=O)N3CCOCC3)cc2)c(OC)c1OC	-1.0%	7.2%	10.9%	x	u	13.5µM*
COc1cc(NC(=O)COc2ccc(Cl)cc2)ccc1-c1cc2ccccc2oc1=O	6.5%	1.7%	3.7%	0.5%	u	3.5%
O=C(NCC1CC1(Cl)Cl)Nc1ccc(Cl)c(Cl)c1 (stereo not given)	u	u	-3.7%	x	u	16.9µM*
CCOC(=O)CC(=O)NC1(Cc2ccc(O)cc2)CCCCC1	-4.5%	-8.6%	-0.4%	-11.7%	-2.3%	-1.1%
CC(=O)Nc1cc2c(s1)c1cnn(Cc3ccccc3F)c(=O)c1n2C	0.9%	-2.0%	x	x	x	6.5%
Cc1ccc(S(=O)(=O)Oc2ccc(N3C(=O)C4C5CCC(C5)C4C3=O)cc2)cc1 (stereo not given)	-7.0%	-7.8%	-4.9%	-48.4%	8.2µM*	1.1%
C/C(=N/Nc1nc(-c2ccccc2)cc(-c2ccc(F)cc2)n1)c1cccc(N)c1	9.1%	-0.9%	-15.7%	-45.4%	7.31µM*	9.53µM*
CC1CCN(c2ccc(-c3cccc(NC(=O)c4ccco4)c3)nn2)CC1	1.26µM*	1µM*	0.517µM*	x	u	0.151µM*
O=C(O)c1ccccc1C(=O)c1ccc(N2CCCC2)c([N+](=O)[O-])c1	10.3%	24.3%	8.8%	-1.8%	u	23.9µM*
CCOC(=O)N1CCC(NC(=O)C2CCN(C(=O)c3cc4sccc4n3CC)CC2)CC1	1.4%	-9.0%	-9.6%	x	23.1µM*	2.2%
CC(=O)c1cccc(NC(=O)c2noc3c2CCc2ccccc2-3)c1	3.98µM*	2.51µM*	u	3.55µM*	u	2.39µM*
COCCCn1c(=O)c2sccc2n2c(CCCC(=O)NC3CCC(C)CC3)nnc12 (stereo not given)	x	x	x	x	x	-1.3%
CNC(=O)/C(C#N)=C/c1c(N2CCCCCC2)nc2c(C)cccn2c1=O	4.2%	-1.8%[1.84 µM]	-7.9%	x	8.2%	-0.8%
O=C(CSc1nc2ccccc2o1)Nc1ccccc1	2.7%	-1.2%	20.6µM*	23.2%	19.1%	u
Cc1ccc(O)c(NC(=O)c2noc3c2CCc2ccccc2-3)c1	u	u	23.1µM*	-50.6%	u	4.6%
Cc1ccc(CSc2nnc(CC(=O)Nc3ccc(C)cc3)n2C)cc1	-3.3%	-1.3%	1.1%	-5.3%	-6.2%	-0.6%
CC(=O)Nc1cccc(NC(=O)C(=O)c2cn(CC(=O)N3CCCCC3)c3ccccc23)c1	21.8%	u	8.0%	16.6%	3.1%	8.49µM*
CC(OC(=O)c1ccc(NS(=O)(=O)c2ccc3[nH]c(=O)[nH]c3c2)cc1)C(=O)Nc1ccc(Cl)cc1 (stereo not given)	-2.1%	-4.6%	-4.5%	-5.1%	u	-3.7%
SMILES	NPC1 promoter act	Rab9 prom act	ELG1 genotox	SMN2 splice up	ELG1 DNA repair	FLuc modulator
CCOC(=O)c1cccc(Nc2nc(-c3cccnc3)nc3ccccc23)c1	-5.8%	4.7%	-17.6%	-77.1%	9.2µM*	-7.5%
COc1ccccc1N1CCN(C(=O)Cn2ncc3c(=O)oc4ccc(C)cc4c32)CC1	x	x	x	-5.5%	x	0.7%
COc1ccc(S(=O)(=O)N2CCC(C(=O)Nc3ccccc3C)CC2)c2cccnc12	9.5%	14.8%	-12.5%	-5.8%	18.4µM*	-1.8%
COc1ccc(C(=O)/C=C/Nc2ccc([N+](=O)[O-])cc2)cc1	u	u	0.7%	u	u	-25.3%
COc1ccccc1-n1c(SCC(=O)Nc2ccc(NC(C)=O)cc2)nc2c([nH]c3ccccc32)c1=O	-1.1%	1.2%	9.3%	x	10.3µM*	-10.8%
CC1CN(C(=O)c2ccc(NS(=O)(=O)c3cccc(Cl)c3)cc2)CC(C)O1 (stereo not given)	-5.4%	-2.9%	-7.9%	x	0.0%	6.2%
COC(=O)c1ccc(Cl)cc1NC(=O)NC(C)c1c(-n2cccc2)sc(C)c1C (stereo not given)	x	x	x	-5.2%	x	-6.4%
O=C(c1cc(-c2ccccc2)on1)N1CCCc2ccccc21	12.5%	u	u	x	u	23.9µM*
O=C(c1cc(-c2ccccc2)on1)N1CCN(Cc2ccc3c(c2)OCO3)CC1	-2.1%	-0.7%	-4.9%	-16.4%	-30.0%	-11.9%
OCC1OC(Oc2c[nH]c3ccccc23)C(O)C(O)C1O (stereo not given)	8.4%	1.4%	-10.9%	x	13.7%	3.0%
Cc1ccc(COC(=O)c2ccc3ccccc3n2)cc1	-0.4%	4.5%	1.6%	x	-13.6%	15.1µM*
Cc1c(CNC(=O)c2c([N+](=O)[O-])cnn2C)cnn1C	-4.3%	2.4%	-1.7%	6.5%	-10.9%	-0.8%
Cc1ccc(OCC(=O)Nc2ccc3c(c2)OCO3)c([N+](=O)[O-])n1	u	u	u	20µM*	u	6.01µM*
CCc1ccc(NC(=O)CSc2nc(C)c(C(=O)Nc3ccc(Cl)cc3)c(-c3ccc(OC)cc3)c2C#N)cc1	x	x	x	-6.9%	x	2.2%
Cc1ccc(C(=O)CSc2nc3ccccc3o2)cc1	21.9%	u	20.0%	-28.8%	u	13.5µM*
Cc1cc(C(=O)CSc2nnc(C3CC3)n2C2CC2)c(C)n1C(C)C	5.7%	4.9%	4.3%	x	u	12µM*
C=C1C[C@H](OC(=O)C(C)(O)CCl)C2C(=C)C(=O)O[C@@H]2C2C1C[C@H](O)[C@]2(O)CCl (stereo not given in full)	x	x	x	-1.3%	x	x
CC(C)(C)c1csc(N/N=C/c2ccc(O)cc2)n1	29.3%	u	u	x	u	21.3µM*
CCCC(=Nc1ccc(N)cc1)C1=C(O)C(C(=O)OC)C(C)(C)CC1=O (stereo not given)	-2.0%	2.0%	12.5%	18.4%	u	3.1%
CC(C)c1ccc(C(=O)Nc2cccnc2)cc1	1.58µM*	u	5.17µM*	x	u	3.38µM*

Source: PubChem BioAssay
